About 83,000 compounds went through this panel and 20% of them were active in at least one assay; those are over-represented in the sample as a whole.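 Note: values are percent growth. 100 is the growth of untreated cells, values between 100 and 0 indicate rising inhibition; between -100 and 0 indicates cell death.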 The source made the active and inactive calls. How the source made its calls: active means growth percent below 10; inactive means the rest.

The experiment concerns SF-295 CNS. The experiment can be described thus: NCI-60 one-dose screen, 48 h (100 = growth as untreated, 0 = no growth, -100 = all killed). The conditions noted are these: 10 µM unless noted.
In the case of `Cc1cccc(NC(=O)Nc2ccc(-c3ccc4c(c3)NC(=O)/C4=C\c3ccc[nH]3)cc2)c1`, the growth is 66.1% (inactive).

Turning to `Cc1cc2nc3c4cc(C=O)ccc4n(CCN(C)C)c3nc2cc1C`, the growth is 17.1% (inactive).

Consider `c1ccc2c(-c3nccs3)c[nH]c2c1`, for which the growth was 101% (inactive).

For `COc1cc(NC(C)CCCNC(=O)CCC(=O)NCCCNCCCCCCCCCCNCCCNC(=O)CCC(=O)NCCCC(C)Nc2cc(OC)cc3cccnc23)c2ncccc2c1` (centres undefined), the growth is 97% [8 µM] (inactive).

Turning to `O=C1c2ccc3c4c(ccc(c24)C(=O)N1CCCNCc1ccccc1)C(=O)N(CCCNCc1ccccc1)C3=O`, the growth was -39.7% (active).

As for `COc1ccc(CNCCN2C(=O)c3ccc4c5c(ccc(c35)C2=O)C(=O)N(CCNCc2ccc(OC)c(OC)c2OC)C4=O)c(OC)c1OC`, the growth is -44.8% (active).

On to `CCN(CC)c1ccc(C(=O)c2ccccc2)cc1`, for which the growth is 101% (inactive).

For the molecule `COc1cc2c(c(O)c1Cl)C(=O)c1c(O)cc(C[C@H](C)O)cc1[C@H]2[C@H]1c2cc(C[C@H](C)O)cc(O)c2C(=O)c2c1cc(OC)c(Cl)c2O`, the growth is -14.6% (active).

With `Nc1c(C(=O)Nc2cccc3cnccc23)sc2nc3c(cc12)C(=O)CCC3`, the growth is 74.9% (inactive).

Regarding `O=C(CCN1CCCC1)Nc1ccc2c(Nc3ccc(F)cc3)c3ccccc3nc2c1`, the growth is 15.2% (inactive).

As to `COc1cc2c(cc1OC)C(=O)/C(=C/c1cc(C)c(O)c(C)c1)S2`, the growth was 18.4% (inactive).

As for `CCCCCN1C=C/C(=C\C(=O)N(C)c2ccc(Oc3ccccc3)cc2)c2ccccc21`, the growth was 81.1% (inactive).

Take `C/C(=N\Nc1cc(C)nc2ccc(Br)cc12)c1ccc([N+](=O)[O-])cc1`: the growth was 49.4% (inactive).

On to `N/C(=N\C(N)=N\c1nc2ccccc2s1)c1ccnc(Br)c1`, for which the growth was 5.59% (active).

Consider `COc1cc(/C=N/NC(=O)c2cnn3c2NC(c2ccccc2)C3)ccc1Oc1ccccc1` (centres undefined), for which the growth was 0.968% (active).

Turning to `COc1cc(-c2n/c(=C\c3c(O)[nH]c4ccc(Cl)cc34)cc3c2=Nc2ccccc2-3)ccc1F`, the growth is 43.1% (inactive).

Turning to `c1ccc2c(-c3c[nH]c4ccccc34)c3c(cc2c1)[nH]c1ccccc13`, the growth is 85.4% (inactive).

For the molecule `C=C(C)[C@@H]1CC[C@]2(CN)CC[C@]3(C)[C@H](CC[C@@H]4[C@@]5(C)CCCNC(C)(C)[C@@H]5CC[C@]43C)[C@@H]12`, the growth is -59.6% (active).

In the case of `CCOC(=O)/C(C#N)=C1/NNC(=Nc2cccnc2)S1`, the growth was 98.9% (inactive).

Take `O=C1c2ccc3c4c(ccc(c24)C(=O)N1CCCNCc1ccccc1Cl)C(=O)N(CCCNCc1ccccc1Cl)C3=O`: the growth was -52.2% (active).

As for `CCN(CC)c1ccc(/C=N/NC(=O)CSc2nc3ccccc3c(=O)n2Cc2ccc(S(N)(=O)=O)cc2)c(O)c1`, the growth was 20.3% (inactive).

`COc1cc(/C=C/c2cc(O)c(C(C)=O)c(O)c2)cc2c1O[C@]1(C)CC[C@@H](O)C(C)(C)[C@H]1C2`: the growth is 8.72% (active).

For the molecule `O=C(CCN1CCCC1)Nc1ccc2c(NCCCc3ccccc3)c3ccccc3nc2c1`, the growth is 46.9% (inactive).

For `CCSCC1CC(O)(c2ccccc2)CC(c2ccc(F)cc2)O1` (centres undefined), the growth is -14.8% (active).

Turning to `N/C(=N\C(N)=N\c1nc2ccccc2s1)c1cnccn1`, the growth is 28% (inactive).

Regarding `C#CCNC(=O)[C@]1(C)CC[C@]2(C)CC[C@@H]3C(=CC[C@H]4[C@@]3(C)CC[C@H]3C(C)(C)C(=O)CC[C@]43C)[C@@H]2C1`, the growth is 107% (inactive).

Turning to `CCc1ccc(CNc2ccc(N3CCOCC3)c(C(=O)O)c2)cc1`, the growth is 103% (inactive).

As for `COc1ccc(/C=N/NC(=O)c2cnn3c2NC(c2ccccc2)C3)cc1OC` (centres undefined), the growth was 36.3% (inactive).

As for `N#CC1=C(/N=C/c2ccccc2)Oc2c(ccc3ccccc23)C1c1ccc([N+](=O)[O-])cc1` (centres undefined), the growth was 98.5% (inactive).

In the case of `O=C(Cc1ccccc1)NNc1nc(Cl)nc(N2CCN(C(c3ccccc3)c3ccccc3)CC2)n1`, the growth is 98.6% (inactive).

In the case of `COC(=O)C1=C(C(=O)ON)[C@@H]2C=C[C@@]1([C@@H](Cc1ccccc1)Nc1ccccc1)O2`, the growth is 105% (inactive).

Consider `CCCOC(=O)N[C@H]1CCc2c(Cl)c(OC)c(OC)c(OC)c2-c2ccc(SC)c(=O)cc21`, for which the growth is 17.5% (inactive).

Take `CCN(CC)CCCC(C)Nc1cc(O)cc2cccnc12` (centres undefined): the growth was 104% (inactive).

Regarding `O=C1c2ccc3c4c(ccc(c24)C(=O)N1CCCNCc1ccccc1F)C(=O)N(CCCNCc1ccccc1F)C3=O`, the growth is -67.7% (active).

These data come from PubChem BioAssay (NCI).
